Screens from PubChem.
gsp antag: antagonizes gsp, the McCune-Albright syndrome mutation | gsp-mutant cells, cAMP HTRF, 30 min | Potency, µM (doses to about 76.9 µM), inactives show at the top dose activity change, negative = inhibition, most hits filed as inhibitors | actives 0.4% (n = 340,000); calls by dose curve; cell line not stated here;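 note: intracellular cAMP measured with PDE inhibitor Ro 20-1724 present during compound exposure; potency is the fitted concentration of half-maximal effect; % is set by controls: 0 for no effect and ±100 for the full control effect; nearly all actives have a fitted effect of over 65% in size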
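HTRF cAMP measurement after 30 min RT detection following 30 min, 37C compound treatment alongside […] (added as 300 uM solution) in G418-selected cells seeded at 2000/well and grown 16–24 h.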
gsp ag: agonists of gsp mutant (McCune-Albright syndrome) | gsp mutant cells, cAMP HTRF, 30 min | Potency, µM (highest dose often 76.9 µM), inactives show top-dose activation (cAMP increase), most hits filed as activators | actives 0.13% (n = 340,000) | AID 624287; active = well fitted activation curve with a large enough effect; inconclusive = small, poorly fitted or top-dose-only effect, or another doubt; inactive = no such curve, though single readings can be large or run the other way; cell line not stated here;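 note: phosphodiesterase inhibitor Ro 20-1724 added with compounds to block cAMP breakdown; potency is the fitted concentration of half-maximal effect; nearly all actives have a fitted effect of over 60% in size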
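Cells stably selected in G418 were plated at 2000/well, grown 16-24 hr, then given compounds in DMSO with the PDE inhibitor […] (300 uM solution added) for 30 min at 37C; cAMP was read by HTRF.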
Integrin act MD: activators of alpha7 integrin expression for muscular dystrophy | alpha7betagal myoblasts, beta-gal FDG fluorescence, 48 h | Potency, µM (top dose mostly 38.3 µM), for the others: at the top dose activation, hits mostly activators | actives 0.064% (n = 350,000) | AID 624291;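 note: potency is the fitted concentration of half-maximal effect; 100% = response of the positive control SU9516; nearly all actives have a fitted effect of over 60% in size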
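alpha7betagal+/- myoblasts (passage 13, 250/well) treated 48 h at 37C with compounds at 1:260 dilution of DMSO stock. Lysed, then beta-galactosidase activity read as FDG fluorescence (ex 480/em 540) after 30 min, with pre-read for autofluorescence.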
RXFP1 agonist: agonists of human relaxin receptor RXFP1; Potency, µM (titrated, usually from 57.5 µM), for the others: top-dose activation, hits mostly activators; actives 0.3% (n = 370,000); HEK293T-RXFP1 cAMP TR-FRET, 30 min; response scale: percent of porcine relaxin response, buffer zero; AID 2676; note: potency is the fitted concentration of half-maximal effect; % is set by controls: 0 for no effect and ±100 for the full control effect; nearly all actives have a fitted effect of over 60% in size
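HEK293 cells stably expressing RXFP1, treated 30 min at 37C with compounds plus PDE4 inhibitor Ro 20174; cAMP measured by HTRF TR-FRET. Normalized to buffer and 29 nM porcine relaxin; EC50 by Hill fit.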
S-ASM inh: human S-ASM enzyme inhibition | P17405 | placental ASM, HMU-PC fluorogenic substrate, 60 min | Potency, µM (top dose mostly 57.5 µM), inactives show at the highest dose activity change, negative = inhibition, most hits filed as inhibitors | actives 0.006% (n = 340,000); note: potency is the fitted concentration of half-maximal effect
Target sequence (P17405 47-631 limits assumed): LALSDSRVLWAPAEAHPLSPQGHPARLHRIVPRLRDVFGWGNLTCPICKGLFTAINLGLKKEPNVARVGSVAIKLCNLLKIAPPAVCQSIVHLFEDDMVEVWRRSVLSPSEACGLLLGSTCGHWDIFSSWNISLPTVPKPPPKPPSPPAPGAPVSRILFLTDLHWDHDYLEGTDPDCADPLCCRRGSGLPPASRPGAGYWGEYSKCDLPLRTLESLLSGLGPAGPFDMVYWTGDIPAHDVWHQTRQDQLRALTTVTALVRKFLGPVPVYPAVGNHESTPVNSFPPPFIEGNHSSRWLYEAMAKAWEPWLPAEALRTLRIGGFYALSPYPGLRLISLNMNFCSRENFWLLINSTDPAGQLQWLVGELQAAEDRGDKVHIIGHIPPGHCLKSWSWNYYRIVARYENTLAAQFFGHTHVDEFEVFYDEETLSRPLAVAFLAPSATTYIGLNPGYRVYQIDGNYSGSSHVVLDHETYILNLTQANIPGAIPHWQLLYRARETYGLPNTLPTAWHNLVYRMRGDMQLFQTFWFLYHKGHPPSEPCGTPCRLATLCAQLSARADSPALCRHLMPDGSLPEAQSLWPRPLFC
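qHTS format. ASM enzyme prepared from human placenta hydrolyses the fluorogenic substrate HMU-PC0 (9 uM final) over 60 min at 37 °C after a 10 min compound preincubation.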
RXFP1 antagonist: blocks the human relaxin receptor RXFP1. Q9HBX9. HEK293-RXFP1, relaxin-stimulated cAMP HTRF, 30 min; stronger effect = lower value. activity change, negative = inhibition, % at 57.5 µM. actives 0.59% (n = 350,000);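 active = activity change of -60% or lower, but not beyond a set lower limit; inconclusive = change between -60% and -40%, or beyond the set limit; inactive = change above -40%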; note: % is set by controls: 0 for no effect and ±100 for the full control effect
Starred values were filed as active, the others as inactive; u = inconclusive; x = not tested or not shown; ! = not confirmed by another sample; [ ] = another dose, or the depositor's remark. Hits are enriched below; roughly 1.1% of the tested compounds scored in any of these assays. Unless noted, calls come from the whole dose curve; as a rule, active = well fitted curve in the direction sought with a large enough effect; inconclusive = small, poorly fitted or top-dose-only effect, or another doubt; inactive = no such curve, though single readings can be large; an effect the other way counts as inactive or inconclusive.

SMILES | gsp antag | gsp ag | Integrin act MD | RXFP1 agonist | S-ASM inh | RXFP1 antagonist
CC(c1ccccc1)N(CCC(c1ccccc1)C1CCOC(C)(C)C1)C(=O)c1ccco1 (centres undefined) | u | -20% | -6% | 1% | -9% | u
CCOC(=O)CN(Cc1ccccc1)C(=O)OC(C)(C)C | x | x | x | -2% | x | x
CCOC(=O)C1=C(CN2CCN(c3ccccc3F)CC2)NC(=O)NC1c1ccc(OC)cc1 (centres undefined) | x | x | x | 0% | x | 7
Cc1ccc(CN(Cc2ccco2)C(=O)c2ccccc2Cl)o1 | x | x | x | 2% | x | -3
Cc1sc2nc(SCc3ccc(C(=O)O)cc3)n(Cc3ccco3)c(=O)c2c1C | 25µM* | -9%[15.4 µM] | -50% | 6% | 0% | -25
Cc1ccc(CN2CC(C(=O)Nc3cc(C)ccn3)CC2=O)cc1 (centres undefined) | -10% | 0%[15.4 µM] | -16% | 0% | -2% | -118*
Cn1c([N+](=O)[O-])cnc1N1CCN(c2nncs2)C1=O | 5% | 10µM* | -9% | 16µM* | 3% | 13
COc1ccc(CCNC(=O)c2cc(-c3ccccc3)c(N3CCOCC3)s2)c(OC)c1OC | 32µM* | -18% | 16% | 3% | -2% | -7
O=C(Nc1cccc2ccccc12)c1ccc([N+](=O)[O-])s1 | 1% | -26% | -62% | 1% | -12% | 5
CCCc1cc(-c2[nH]ncc2-c2ccc(C(=O)OCC)o2)c(O)cc1O | -26% | -48% | -20% | 4% | -18% | -33
O=C(COc1ccccc1/C=C1\SC(=S)NC1=O)Nc1ccc(F)cc1 | u | -19% | 0% | x | -2% | -70*
CC(C)C(=O)N1CCN(c2ccc(NC(=O)c3cccs3)cc2Cl)CC1 | 28µM* | -21% | -9% | -2% | -5% | -8
O=C(Nc1nncs1)c1c(F)c(F)c(F)c(F)c1F | 40µM* | -1% | -24% | 0% | 4% | -9
CN(Cc1cccnc1)C(=O)Cc1ccc(NS(=O)(=O)c2cccc(C(F)(F)F)c2)cc1 | -5% | u | 3% | -1% | 3% | -2
Cc1nc(C)c(-c2csc(Nc3ccc(N)cc3)n2)s1 | -14% | -26% | -11% | 4% | -8% | -2
COc1ccccc1OCCCCCc1c(C)n[nH]c1C | 35µM* | -13% | -25% | 0% | 1% | 7
COc1ccc(C(=O)NCC(=O)OCC(=O)NC(=O)c2ccc(C(C)(C)C)cc2)cc1OC | 50µM* | 0% | -23% | 0% | -7% | 1
COc1ccc(CCNC(=O)c2ccc(-c3ccc([N+](=O)[O-])cc3Cl)o2)cc1OC | 32µM* | -36% | -1% | 0% | -11% | 6
O=C(CSc1nnc(-c2ccco2)o1)c1ccccc1 | -11% | 7% | 23% | 0% | -5% | 0
O=C(CN1C(=O)/C(=C/c2ccccc2)SC1=S)NC1C=CS(=O)(=O)C1 (centres undefined) | -25% | -11% | -33% | 0% | -4% | -16
CC(=O)NCCNC(=O)CCCn1c(=O)[nH]c2ccsc2c1=O | x | x | x | 4% | x | x
O=C(NCCC1=CCCCC1)c1ccc(Cl)c(S(=O)(=O)N2CCCCC2)c1 | -20% | -33% | -55% | 0% | 2% | 12
CN(C)c1ccc(/C=N/NC(=O)COc2ccccc2)cc1 | -14% | 1% | 36% | 3% | 136% | -7
CCCC1(c2ccccc2)NC(=O)N(CC(=O)Nc2sc(-c3ccccc3)cc2C(=O)OCC)C1=O (centres undefined) | 19% | -93% | -53% | 28µM* | 1% | -7
CCOC(=O)C1CCCN(C(=O)c2ccc3c(c2)N(C)C(=O)/C(=C/c2ccccc2Cl)S3)C1 (centres undefined) | 11µM* | -19% | -8% | 0% | -2% | -10
SMILES | gsp antag | gsp ag | Integrin act MD | RXFP1 agonist | S-ASM inh | RXFP1 antagonist
Brc1nnc2n1-c1ccccc1Sc1ccccc1-2 | u | 0% | 2% | 1% | 1% | -9
CCCSC(=S)c1c(C)[nH]n(-c2ccccc2)c1=O | u | 15% | -12% | 0% | -2% | -70*
O=C(CNS(=O)(=O)c1ccccc1)NCC(=O)OCc1ccc(Cl)cc1 | 0% | 7.9µM* | 30% | 0% | 1% | 4
CCCOc1ccc(C2C(=O)N(C3CCCCCC3)CC(=O)N2Cc2ccc(OC)cc2)cc1OC (centres undefined) | x | x | x | -2% | x | 3
C/C(CC(=O)NC1CCCC1)=N\NC(=O)c1ccc([N+](=O)[O-])c(Cl)c1 | 10% | u | 5% | 0% | 8% | 26
Clc1cccc(-n2ncc3c(NC4CCCCC4)ncnc32)c1 | x | x | x | 9% | x | -70*
Nc1ncccc1OCc1cccc(C(F)(F)F)c1 | 12% | -15%[15.4 µM] | 30% | -1% | -3% | -4
Cc1[nH][nH]c(=O)c1C(c1ccc(Cl)cc1)c1c(C)[nH][nH]c1=O | 8% | -31% | 19% | -2% | -1% | -80*
c1ccc(C(CN2CCCCC2)Oc2ccccn2)cc1 (centres undefined) | 6% | u | -9% | x | 1% | -9
CCOC(=O)CC(NC(=O)CCc1c(C)nc2nc(C)nn2c1C)c1ccc(OC(C)C)cc1 (centres undefined) | 8% | u | 1% | 18µM* | -4% | -6
COc1ccc(OC)c(C2CC(=O)c3c([nH]c(C(=O)OCC4CCCO4)c3C)C2)c1 (centres undefined) | 40µM* | -47% | 6% | 1% | -8% | x
CCOC(=O)c1nc(Nc2cc(C)cc(C)c2)c2ccccc2n1 | 7.9µM* | -5%[15.4 µM] | 10% | 1% | -5% | -31
CCC1(CC)Cc2ccccc2-c2[nH]c(=S)[nH]c(=O)c21 | 11% | 6.3µM* | 25% | x | 0% | 47
Cc1cccc(-c2nnc(SC(C)C(=O)N3CCOCC3)o2)c1 (centres undefined) | 2% | 26% | u | 0% | 6% | 3
COC(=O)c1ccccc1NC(=O)c1cc2nc(-c3ccc(OC)cc3)cc(C(F)(F)F)n2n1 | x | x | x | -3% | x | x
CCc1ccc(Nc2n[n+](-c3ccccc3)c(-c3c(Cl)cccc3Cl)s2)cc1 | 32µM* | x | -43% | 1% | -25% | x
C/C(=N\NC(=O)c1ccc(Br)cc1)C1C(=O)c2ccccc2C1=O | u | -2% | 1% | -1% | -7% | 25
Cc1nn(Cc2cccc(F)c2)c(C)c1NC(=O)c1c(Cl)cnn1C | 4% | -40% | 19% | 1% | -3% | -4
Cc1nnc(Sc2cc(NCCCO)c([N+](=O)[O-])c3nonc23)s1 | -25% | -1%[15.4 µM] | -65% | 25% | -8% | -68*
COc1cc2ccccc2cc1C(=O)Nc1ccc2oc(-c3cccc(C)c3)nc2c1 | x | x | x | -1% | x | 2
COCCNC(=O)C(OC(=O)c1nsc(Cl)c1Cl)C(C)C (centres undefined) | 7% | u | 10% | 18µM* | 2% | 9
COc1cccc([C@H]2Nc3ccc(S(=O)(=O)Nc4cc(C)ccc4C)cc3[C@H]3C=CC[C@H]32)c1 | x | x | x | 0% | x | -27
C=CCc1ccc(OCC(O)COc2ccc(CC=C)cc2OC)c(OC)c1 | -6% | -25% | 3% | -5% | -19% | -69*
